Tested on: murine 3T3 fibroblasts
Experiment: primary screen, percent viability or growth; higher = less effect of the substance
Experimental: Similarly, for measuring the cytotoxicity concentration (CC50) for 3T3 fibroblast cells, cultures were incubated with drugs for 72 hours and developed using Alamar Blue (Alamar Biosciences Inc, Sacramento, CA) as previously described.

First: O[C@H]1[C@H]2c3cc4c(cc3CN3CCC(=C[C@@H]1O)[C@H]23)OCO4
Second: CSc1ccc2c(c1)C(N1CCN(C)CC1)Cc1ccccc1S2.O=C(O)/C=C\C(=O)O (centres unmarked)
The “Mammalian (3T3) cell % growth at 10 uM” value of the first is lower: 29.6% for the first, 69.6% for the second.

First: CN(C)CCCN1c2ccccc2Sc2ccccc21.Cl
Second: CN(C)CCC=C1c2ccccc2CCc2ccccc21
The “Mammalian (3T3) cell % growth at 10 uM” value of the first is lower: 98.7% for the first, 100% for the second.

Going from `CNCCC(Oc1ccc(C(F)(F)F)cc1)c1ccccc1.Cl` (centres unmarked) to `CN1CCCC1CCOC(C)(c1ccccc1)c1ccc(Cl)cc1` (centres unmarked), the “Mammalian (3T3) cell % growth at 10 uM” value falls from 100% to 93.2%.

Compared with `COC(=O)C1=C(C)NC(C)=C(C(=O)OC)C1c1ccccc1[N+](=O)[O-]`, `COC(=O)C1=C(C)NC(C)=C(C(=O)OCCN(C)Cc2ccccc2)C1c1cccc([N+](=O)[O-])c1` (centres unmarked) is higher in “Mammalian (3T3) cell % growth at 10 uM” value: 1.7% for the first, 99.8% for the second.

Going from `C=C1c2c(Cl)ccc(O)c2C(O)=C2C(=O)[C@]3(O)C(=O)/C(=C(/N)O)C(=O)[C@@H](N(C)C)[C@@H]3[C@@H](O)[C@H]12.O=C(O)c1cc(S(=O)(=O)O)ccc1O` to `O=c1c(O)c(-c2ccc(O)c(O)c2)oc2c(O[C@@H]3O[C@H](CO)[C@@H](O)[C@H](O)[C@H]3O)c(O)cc(O)c12`, the “Mammalian (3T3) cell % growth at 10 uM” value rises from 60.9% to 100%.

`CC12CCC3C(CCC4CC(O)CCC43C)C1CCC2=O` (centres unmarked) and `CC(=O)[C@H]1CC[C@H]2[C@@H]3CC[C@H]4C[C@@H](O)CC[C@]4(C)[C@H]3CC[C@]12C` are the same in “Mammalian (3T3) cell % growth at 10 uM” value: 100% for the first, 100% for the second.

First: COc1ccc2c(c1)OC/C(=C/c1ccc(OC)c(O)c1)C2=O
Second: COc1cc(OC)c2c(=O)c(OC)c(-c3ccc(OC)c(OC)c3)oc2c1
The “Mammalian (3T3) cell % growth at 10 uM” value of the first is lower: 8.8% for the first, 43.3% for the second.

Going from `COC(=O)CC1C2(C)CC34OC5(C)OC6(C7/C(=C(\OC)C(C)C)C(=O)OC(c8ccoc8)C7(C)C(OC(=O)C(C)C)C(OC)C6(O5)C13C)C(OC)C4(OC)C2OC(C)=O` (centres unmarked) to `COC(=O)CC1C(C)(C)C(OC(C)=O)C2C(OC(C)=O)C34OC2(O)C1(C)C3CCC1(C)C4=CC(=O)OC1c1ccoc1` (centres unmarked), the “Mammalian (3T3) cell % growth at 10 uM” value rises from 53.4% to 89.7%.

Going from `O=c1cc(-c2cc(O)c(O)c(O)c2)oc2cc(O)cc(O)c12` to `O=c1cc(-c2ccccc2)oc2c(O)c(O)ccc12`, the “Mammalian (3T3) cell % growth at 10 uM” value falls from 100% to 72.6%.

Compared with `CCCCC1C(=O)N(c2ccccc2)N(c2ccc(O)cc2)C1=O` (centres unmarked), `O=C(CCCN1CCC2(CC1)C(=O)NCN2c1ccccc1)c1ccc(F)cc1` is higher in “Mammalian (3T3) cell % growth at 10 uM” value: 72.8% for the first, 94.7% for the second.

Going from `CC(=O)OC1CC2C(C)(C)C(=O)C3OC3C2(C)C2CCC3(C)C(c4ccoc4)OC(=O)C4OC43C12C` (centres unmarked) to `CC(=O)O[C@]1(C(C)=O)CC[C@H]2[C@@H]3C=C(Cl)C4=CC(=O)CC[C@]4(C)[C@H]3CC[C@@]21C`, the “Mammalian (3T3) cell % growth at 10 uM” value rises from 73.4% to 97.4%.

Going from `C=CC(C)(O)CCC1C(=C)CCC2C(C)(CO)CCCC12C` (centres unmarked) to `C=CC(C)(O)CCC1C(=C)CC(O)C2C(C)(C)CCCC12C` (centres unmarked), the “Mammalian (3T3) cell % growth at 10 uM” value falls from 86.1% to 74%.

`CC(=O)N1CCN(c2ccc(OC[C@H]3CO[C@](Cn4ccnc4)(c4ccc(Cl)cc4Cl)O3)cc2)CC1` and `COc1ccc(-c2cc(=O)c3ccccc3o2)cc1` are the same in “Mammalian (3T3) cell % growth at 10 uM” value: 100% for the first, 100% for the second.

Compared with `C=C(C)[C@@H]1CC[C@]2(CO)CC[C@]3(C)[C@H](CC[C@@H]4[C@@]5(C)CC[C@H](O)C(C)(C)[C@@H]5CC[C@]43C)[C@@H]12`, `COc1c(-c2coc3cc4c(cc3c2=O)CC(O)C(C)(C)O4)ccc2c1C=CC(C)(C)O2` (centres unmarked) is lower in “Mammalian (3T3) cell % growth at 10 uM” value: 100% for the first, 59% for the second.

First: O=C(O)/C=C/c1ccc(O)c(O)c1
Second: COc1cc(O)c2c(c1)C(=O)c1cc(C)cc(O)c1C2=O
The “Mammalian (3T3) cell % growth at 10 uM” value of the first is lower: 2.5% for the first, 96.8% for the second.

First: CCc1nc(N)nc(N)c1-c1ccc(Cl)cc1
Second: C=CC(C1=CC(=O)C(OC)=CC1=O)c1ccc(O)cc1 (centres unmarked)
The “Mammalian (3T3) cell % growth at 10 uM” value of the first is higher: 97.6% for the first, 94.8% for the second.

Source: paper PMC4102417
